Here are results for 40 molecules from PubChem BioAssay (NCATS).

A number with no mark means an inactive call. Unless noted, calls come from the whole dose curve. Records with an inconclusive call do not appear.

Chain of Glucocorticoid receptor (Homo sapiens) (P04150 whole entry, looked up, the tested form may be a part): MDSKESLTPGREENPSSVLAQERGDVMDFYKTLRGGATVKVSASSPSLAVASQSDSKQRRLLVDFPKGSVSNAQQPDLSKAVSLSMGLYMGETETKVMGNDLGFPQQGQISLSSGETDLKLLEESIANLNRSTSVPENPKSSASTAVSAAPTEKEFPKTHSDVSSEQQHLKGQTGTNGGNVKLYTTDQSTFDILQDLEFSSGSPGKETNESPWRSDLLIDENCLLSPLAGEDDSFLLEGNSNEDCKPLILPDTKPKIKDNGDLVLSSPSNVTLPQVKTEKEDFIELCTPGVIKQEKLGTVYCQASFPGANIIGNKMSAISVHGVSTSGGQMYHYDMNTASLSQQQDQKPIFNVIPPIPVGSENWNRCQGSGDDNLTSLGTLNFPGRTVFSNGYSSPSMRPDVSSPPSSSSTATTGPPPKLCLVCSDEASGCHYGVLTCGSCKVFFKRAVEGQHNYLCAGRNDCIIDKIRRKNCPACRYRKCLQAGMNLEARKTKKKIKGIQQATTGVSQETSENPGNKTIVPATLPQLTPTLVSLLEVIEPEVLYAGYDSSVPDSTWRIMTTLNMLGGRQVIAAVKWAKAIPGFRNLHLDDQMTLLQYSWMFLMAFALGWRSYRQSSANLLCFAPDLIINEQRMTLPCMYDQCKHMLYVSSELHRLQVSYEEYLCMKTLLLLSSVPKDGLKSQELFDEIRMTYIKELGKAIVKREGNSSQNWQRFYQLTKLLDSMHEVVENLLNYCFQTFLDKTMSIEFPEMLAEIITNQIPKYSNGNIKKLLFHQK

The first experiment concerns the target Glucocorticoid receptor (Homo sapiens) (UniProt P04150). Nature of the experiment: GR-EFC Redistribution (AID 451). Note: potency is the fitted concentration of half-maximal effect. Particulars: CHO-K1 GR-EFC translocation, beta-gal luminescence, 2 h. In short, it runs like this:
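CHO-K1 cells stably expressing nuclear-localized β-gal enzyme acceptor and GR fused C-terminally to the enzyme donor fragment; ligand-driven nuclear translocation restores β-gal by complementation. Compounds titrated up to 46 uM final, 2 h at 37 °C; luminescence read.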
With `O=C(O)CC(CC(=O)O)n1cccc1`, the Potency was above 9.22 µM.

As to `CC(C)(CN)CN`, the Potency was above 9.22 µM.

Consider `O=C(O)NCC1CCCCC1` (tested in a mixture with another compound), for which the Potency is above 9.22 µM.

In the case of `O=C(O)CCC(=O)c1ccc2ccc3cccc4ccc1c2c34`, the Potency was above 9.22 µM.

Turning to `O=C(O)c1cc2ccccc2c(S(=O)(=O)O)c1O`, the Potency is above 9.22 µM.

For `CCCCN1CSC(=S)N(Cc2ccccc2)C1`, the Potency was above 9.22 µM.

In the case of `COCCn1c(=O)c(-c2cc(F)cc(F)c2)nc2cnc(Oc3ccccc3)nc21`, the Potency was above 46 µM.

Turning to `S=C(Nc1ccc2cn[nH]c2c1)Nc1ccc2cn[nH]c2c1`, the Potency was above 9.22 µM.

In the case of `CC(C)NC1(C(N)=O)CCN(Cc2ccccc2)CC1`, the Potency is above 9.22 µM.

For `O=C1/C(=C/c2cccnc2)SC(=S)N1Cc1ccco1`, the Potency was above 9.22 µM.

For the molecule `COc1ccc(-c2cc([C@H](O)[C@@H]3CCCCN3)c3ccccc3n2)cc1`, the Potency is above 9.22 µM.

In the case of `NCCCc1c(-c2ccccc2)nc(N)[nH]c1=O`, the Potency is above 9.22 µM.

On to `c1ccc2c(CN3CCN(Cc4c[nH]c5ccccc45)CC3)c[nH]c2c1`, for which the Potency was above 9.22 µM.

On to `Cc1cnc(CNc2nc(-c3cccnc3)nc3ccccc23)cn1`, for which the Potency is above 46 µM.

For the molecule `c1ccc2c(c1)nnn2CN1CCOCC1`, the Potency was above 9.22 µM.

Consider `CC[C@H](C(=O)c1cccs1)C(O)(C(F)(F)F)C(F)(F)F`, for which the Potency is above 9.22 µM.

For the molecule `N=C(N)SCc1ccc(Cl)cc1Cl` (tested in a mixture with another compound), the Potency is above 9.22 µM.

`O=C(O)C1(C(=O)O)CCN(S(=O)(=O)c2ccccc2)CC1`: the Potency was above 9.22 µM.

With `CN(C)CCNc1nc2c(c(=O)n(C)c(=O)n2C)n1C`, the Potency was above 9.22 µM.

Turning to `COc1ccc(OC)c(-c2cc(C(=O)O)c3cc4ccccc4cc3n2)c1`, the Potency was above 9.22 µM.

Consider `CN=C(N)/N=C(\N)Nc1cc2ccccc2c2ccccc12`, for which the Potency is above 9.22 µM.

Turning to `Oc1ccc2ccccc2c1CN(Cc1c(O)ccc2ccccc12)C1CCCCC1`, the Potency is above 9.22 µM.

With `CN(C)C(=O)c1ccc(-c2nc(Nc3ccncc3)c3ccccc3n2)cc1`, the Potency was above 46 µM.

Consider `c1ccc(C(CCN2CC3CCC(CC3)C2)c2ccccc2)cc1`, for which the Potency is above 9.22 µM.

`Cc1cn([C@H]2C[C@H](O)[C@@H](COC(N)=O)O2)c(=O)[nH]c1=O`: the Potency was above 9.22 µM.

As to `C[C@]12CC[C@H]3c4ccc(O)cc4CC[C@@H]3[C@H]1C/C(=N/O)[C@H]2O`, the Potency is above 9.22 µM.

On to `CCOC(=O)C1=C(C)NC(=O)N[C@@H]1c1coc2cc(C)cc(C)c2c1=O`, for which the Potency was above 9.22 µM.

With `N/C(CC/C(N)=N/O)=N\O`, the Potency is above 9.22 µM.

Consider `c1ccc2sc(SCCSc3nc4ccccc4s3)nc2c1`, for which the Potency was above 9.22 µM.

In the case of `O=C(O)[C@@H](c1ccccc1)[C@@H](C(=O)O)c1ccccc1`, the Potency was above 9.22 µM.

For the molecule `O=C(O)c1nn(-c2ccccc2-c2n[nH]c(=O)[nH]c2=O)c(=O)[nH]c1=O`, the Potency was above 9.22 µM.

Turning to `NNC(=O)c1ccc[n+](CCc2ccccc2)c1`, the Potency is above 9.22 µM.

Consider `CN(Cc1cc(Cl)cc(Cl)c1O)Cc1c(O)ccc2ccccc12`, for which the Potency is above 9.22 µM.

`NS(=O)(=O)c1cc2c(cc1Cl)=NC(CCC(=O)O)=NS=2(=O)O`: the Potency was above 9.22 µM.

Turning to `CC[C@H]1CN(C)[C@H]2Cc3c([nH]c4ccccc34)C(=O)C[C@H]1[C@H]2C(=O)OC`, the Potency is above 9.22 µM.

For the molecule `O=C(O)[C@@H]1[C@@H](C(=O)O)[C@]23C[C@@]2(C(=O)O)[C@]2(C(=O)O)CCC3=C3CCCC312`, the Potency is above 9.22 µM.

As for `CCCn1cnc2c(SCc3ccc(Cl)cc3)nc(N)nc21`, the Potency is above 9.22 µM.

On to `Clc1cc2c(c(CSC3=NCN(CC4CC4)CN3)c1)OCOC2`, for which the Potency is above 9.22 µM.

On to `CCOC(=S)SCC(=O)O`, for which the Potency is above 9.22 µM.

For `C[N+](C)(N)CCC[N+](C)(C)N`, the Potency is above 9.22 µM.

The target in the next experiment is Mitogen-activated protein kinase 10 (Mus musculus) (UniProt Q61831). Nature of the experiment: JNK3 AlphaScreen Assay (AID 530; active = well fitted curve in either direction with a large enough effect, not every such curve was filed as active;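 note: kinase came from lysate of stimulated human HepG2 cells; signal reports phosphorylation of biotinylated GST-cJun 1-79 at Ser73 with 10 µM ATP; % is set by controls: 0 for no effect and ±100 for the full control effect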). The note with it: JNK3 lysate, c-Jun phosphorylation; series mostly up to 11.4 µM; activity change, negative = inhibition: at the top concentration. In outline:
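Biotinylated GST-cJun(1-79) served as substrate for JNK3 in HepG2 lysates stimulated with IL-1beta and TNF-alpha. ATP was 10 uM final, pH 7.6. Ser73 phosphorylation was quantified by AlphaScreen (680 nm excitation).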
For orientation: Bead proximity is the source of the signal in Alpha formats.
Consider `O=C(O)CC(CC(=O)O)n1cccc1`, for which the “activity change, negative = inhibition” value was 3.23%.

Regarding `CC(C)(CN)CN`, the “activity change, negative = inhibition” value was 1.14%.

Consider `O=C(O)NCC1CCCCC1` (tested in a mixture with another compound), for which the “activity change, negative = inhibition” value is -1.3%.

For the molecule `O=C(O)CCC(=O)c1ccc2ccc3cccc4ccc1c2c34`, the “activity change, negative = inhibition” value was 1.71%.

Regarding `O=C(O)c1cc2ccccc2c(S(=O)(=O)O)c1O`, the “activity change, negative = inhibition” value was 3.38%.

In the case of `CCCCN1CSC(=S)N(Cc2ccccc2)C1`, the “activity change, negative = inhibition” value was 5.36%.

In the case of `COCCn1c(=O)c(-c2cc(F)cc(F)c2)nc2cnc(Oc3ccccc3)nc21`, the “activity change, negative = inhibition” value is -16.6% [at 57.1 µM].

Consider `S=C(Nc1ccc2cn[nH]c2c1)Nc1ccc2cn[nH]c2c1`, for which the “activity change, negative = inhibition” value is -6.88%.

As to `CC(C)NC1(C(N)=O)CCN(Cc2ccccc2)CC1`, the “activity change, negative = inhibition” value is 4.03%.

As for `O=C1/C(=C/c2cccnc2)SC(=S)N1Cc1ccco1`, the “activity change, negative = inhibition” value was -1.38%.

Take `COc1ccc(-c2cc([C@H](O)[C@@H]3CCCCN3)c3ccccc3n2)cc1`: the “activity change, negative = inhibition” value was 0.567%.

With `NCCCc1c(-c2ccccc2)nc(N)[nH]c1=O`, the “activity change, negative = inhibition” value is -1.86%.

As for `c1ccc2c(CN3CCN(Cc4c[nH]c5ccccc45)CC3)c[nH]c2c1`, the “activity change, negative = inhibition” value is 2.35%.

In the case of `Cc1cnc(CNc2nc(-c3cccnc3)nc3ccccc23)cn1`, the “activity change, negative = inhibition” value was -14% [at 57.1 µM].

In the case of `c1ccc2c(c1)nnn2CN1CCOCC1`, the “activity change, negative = inhibition” value is 1.11%.

In the case of `CC[C@H](C(=O)c1cccs1)C(O)(C(F)(F)F)C(F)(F)F`, the “activity change, negative = inhibition” value is 0.518%.

`N=C(N)SCc1ccc(Cl)cc1Cl` (tested in a mixture with another compound): the “activity change, negative = inhibition” value was -2.45%.

As for `O=C(O)C1(C(=O)O)CCN(S(=O)(=O)c2ccccc2)CC1`, the “activity change, negative = inhibition” value is 0.276%.

With `CN(C)CCNc1nc2c(c(=O)n(C)c(=O)n2C)n1C`, the “activity change, negative = inhibition” value is -1.99%.

In the case of `COc1ccc(OC)c(-c2cc(C(=O)O)c3cc4ccccc4cc3n2)c1`, the “activity change, negative = inhibition” value was -1.44%.

As for `CN=C(N)/N=C(\N)Nc1cc2ccccc2c2ccccc12`, the “activity change, negative = inhibition” value was -1.44%.

On to `Oc1ccc2ccccc2c1CN(Cc1c(O)ccc2ccccc12)C1CCCCC1`, for which the “activity change, negative = inhibition” value was -0.359%.

Turning to `CN(C)C(=O)c1ccc(-c2nc(Nc3ccncc3)c3ccccc3n2)cc1`, the “activity change, negative = inhibition” value was -23.9% [at 57.1 µM].

For `c1ccc(C(CCN2CC3CCC(CC3)C2)c2ccccc2)cc1`, the “activity change, negative = inhibition” value is 1.82%.

Turning to `Cc1cn([C@H]2C[C@H](O)[C@@H](COC(N)=O)O2)c(=O)[nH]c1=O`, the “activity change, negative = inhibition” value is 9.39%.

On to `C[C@]12CC[C@H]3c4ccc(O)cc4CC[C@@H]3[C@H]1C/C(=N/O)[C@H]2O`, for which the “activity change, negative = inhibition” value was 3.76%.

Turning to `CCOC(=O)C1=C(C)NC(=O)N[C@@H]1c1coc2cc(C)cc(C)c2c1=O`, the “activity change, negative = inhibition” value is 0.442%.

Take `N/C(CC/C(N)=N/O)=N\O`: the “activity change, negative = inhibition” value is 4.02%.

In the case of `c1ccc2sc(SCCSc3nc4ccccc4s3)nc2c1`, the “activity change, negative = inhibition” value is 6.92%.

With `O=C(O)[C@@H](c1ccccc1)[C@@H](C(=O)O)c1ccccc1`, the “activity change, negative = inhibition” value is -0.807%.

On to `O=C(O)c1nn(-c2ccccc2-c2n[nH]c(=O)[nH]c2=O)c(=O)[nH]c1=O`, for which the “activity change, negative = inhibition” value is 3.99%.

In the case of `NNC(=O)c1ccc[n+](CCc2ccccc2)c1`, the “activity change, negative = inhibition” value was -0.498%.

For `CN(Cc1cc(Cl)cc(Cl)c1O)Cc1c(O)ccc2ccccc12`, the “activity change, negative = inhibition” value is 1.55%.

As to `NS(=O)(=O)c1cc2c(cc1Cl)=NC(CCC(=O)O)=NS=2(=O)O`, the “activity change, negative = inhibition” value was 7.26%.

For `CC[C@H]1CN(C)[C@H]2Cc3c([nH]c4ccccc34)C(=O)C[C@H]1[C@H]2C(=O)OC`, the “activity change, negative = inhibition” value is 12.2%.

With `O=C(O)[C@@H]1[C@@H](C(=O)O)[C@]23C[C@@]2(C(=O)O)[C@]2(C(=O)O)CCC3=C3CCCC312`, the “activity change, negative = inhibition” value is 3.13%.

As to `CCCn1cnc2c(SCc3ccc(Cl)cc3)nc(N)nc21`, the “activity change, negative = inhibition” value was 3.96%.

In the case of `Clc1cc2c(c(CSC3=NCN(CC4CC4)CN3)c1)OCOC2`, the “activity change, negative = inhibition” value was 3.47%.

With `CCOC(=S)SCC(=O)O`, the “activity change, negative = inhibition” value is 1.59%.

For the molecule `C[N+](C)(N)CCC[N+](C)(C)N`, the “activity change, negative = inhibition” value was 3.04%.
